Test results taken from PubChem BioAssay (EPA / NIEHS).
“And” between values parts separate entries of the source, which are not always exact repeats. Equal values may be shown once. More than one record can exist for a structure, and the calls need not agree. The source made the active and inactive calls. The calls were made as follows: active = hit-call score of the fitted dose curve at least 0.9, where 1 is the maximum; inactive = score below 0.9.

Key:
[1] = target: Bile acid receptor (Homo sapiens) (UniProt Q96RI1); assay: ATG_IR1_CIS: Attagene CIS-FACTORIAL HepG2 Assay for human Nuclear Receptor Subfamily 1 Group H Member 4 (NR1H4), IR1 submotif (AID 2282946); details: IR1 reporter transcription, actives raise or lower the signal
Outline: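 Fluorescence of capillary-separated, HpaI-digested RT-PCR reporter products gave IR1-element mRNA induction in HepG2 cells 24 h after dosing. Endogenous transcription factors drove the cis-regulated reporters; activity was fitted bidirectionally against DMSO.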

[2] = ATG_ISRE_CIS: Attagene CIS-FACTORIAL HepG2 Assay for human Interferon Regulatory Factor 1 (IRF1) binding to an Interferon-Stimulated Response Element (ISRE) (AID 2282948); details: HepG2 ISRE cis-reporter (Attagene), mRNA transcription readout; actives raise or lower the signal
Outline: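 Uses HepG2 liver cells transfected with cis-regulated reporters and measures mRNA 24 h post-dosing through RT-PCR, primer-extension labelling and capillary electrophoresis, with DMSO as negative control.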

[3] = ATG_M_32_CIS: Attagene CIS-FACTORIAL HepG2 Assay for M32 Transcription Factor (Internal Marker) (AID 2282949); details: HepG2 Attagene cis-factorial M32 reporter, mRNA; actives raise or lower the signal;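 also: background control marker of the multiplexed CIS panel rather than a real target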
Outline: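 HepG2 transfectants (cis-regulated reporter transcription units) dosed 24 h. Reporter mRNA by RT-PCR plus CE, analysed as gain or loss relative to DMSO.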

[4] = ATG_M_06_CIS: Attagene CIS-FACTORIAL HepG2 Assay for M06 Transcription Factor (Internal Marker) (AID 2282950); details: HepG2 Attagene CIS-FACTORIAL M06 internal marker reporter; actives raise or lower the signal
Outline: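 Cells (HepG2, transiently carrying cis-driven reporter units) receive chemical for 24 h before RNA isolation. Reporter cDNA is PCR-amplified, FAM-labelled by primer extension, HpaI-digested and sized on a capillary analyser.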

[5] = target: Hypoxia-inducible factor 1-alpha (Homo sapiens) (UniProt Q16665); assay: ATG_HIF1a_CIS: Attagene CIS-FACTORIAL HepG2 Assay for human Hypoxia Inducible Factor 1 (HIF1A) (AID 2282951); details: HepG2 Attagene cis-factorial HIF1a reporter transcription; actives raise or lower the signal
Outline: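 HepG2, transient cis-reporter library, 24 h dosing. RNA → RT (oligo dT) → PCR → 6-FAM primer extension → HpaI → CE. Bidirectional curve fit vs DMSO.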

[6] = target: Hepatocyte nuclear factor 6 (Homo sapiens) (UniProt Q9UBC0); assay: ATG_HNF6_CIS: Attagene CIS-FACTORIAL HepG2 Assay for human Hepatocyte Nuclear Factor 6 (HNF6) (AID 2282952); details: HepG2 Attagene cis-factorial HNF6 reporter transcription; actives raise or lower the signal
Outline: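 Using cis-element reporters in HepG2 liver cells, the assay tracks endogenous factor-driven transcription 24 h post-dosing. Signal comes from 6-FAM-labelled, HpaI-digested RT-PCR fragments, with gain or loss scored against DMSO.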

[7] = target: Heat shock factor protein 1 (Homo sapiens) (UniProt Q00613); assay: ATG_HSE_CIS: Attagene CIS-FACTORIAL HepG2 Assay for human Heat Shock Transcription Factor 1 (HSE) (AID 2282953); details: HepG2 HSE cis-reporter, Attagene RNA transcription; actives raise or lower the signal
Outline: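 Liver-derived HepG2 cells carry transiently introduced multiple reporter units governed by cis promoters. Reporter RNA measured 24 h post-dose through reverse transcription, PCR amplification, fluorescent labelling and capillary electrophoresis, normalised to DMSO.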

[8] = ATG_MRE_CIS: Attagene CIS-FACTORIAL HepG2 Assay for human Metal Responsive Element (MRE) (AID 2282954); details: HepG2 MRE cis-reporter transcription, Attagene multiplex; actives raise or lower the signal
Outline: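 Measured here is mRNA induction from an MRE cis-element reporter in HepG2 after 24 h, quantified by fluorescence of labelled RT-PCR products on capillary electrophoresis; gain- and loss-of-signal fits use DMSO as baseline.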

[9] = ATG_PBREM_CIS: Attagene CIS-FACTORIAL HepG2 Assay for human Phenobarbital-responsive Enhancer Module (PBREM) (AID 2282955); details: HepG2 PBREM cis-reporter, Attagene multiplexed transcription; actives raise or lower the signal
Outline: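 HepG2, transient MRTU transfection, 24 h dosing; RNA → oligo(dT) RT → PCR → 6-FAM extension → HpaI → CE. Bidirectional fit vs DMSO.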

[10] = target: Paired box protein Pax-6 (Homo sapiens) (UniProt P26367); assay: ATG_Pax6_CIS: Attagene CIS-FACTORIAL HepG2 Assay for human Paired Box 6 (PAX6) (AID 2282956); details: HepG2 CIS-FACTORIAL PAX6 reporter transcription, RNA readout; actives raise or lower the signal
Outline: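 DMSO-referenced bidirectional fits of reporter mRNA fluorescence; HepG2 with transient cis-promoter MRTUs, 24 h post-dose, RT-PCR plus capillary electrophoresis detection.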

[11] = ATG_PXRE_CIS: Attagene CIS-FACTORIAL HepG2 Assay for human Pregnane X Receptor Element (PXRE) (AID 2282957); details: HepG2 Attagene CIS-FACTORIAL PXRE reporter, mRNA; actives raise or lower the signal
Outline: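 Using HepG2 transfected with multiple reporter transcription units, endogenous factor-driven transcription was scored as reporter mRNA after 24 h exposure.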

[12] = ATG_PPRE_CIS: Attagene CIS-FACTORIAL HepG2 Assay for human Peroxisome Proliferator-activated Response Element (PPRE) (AID 2282958); details: HepG2 PPRE cis-element reporter, Attagene transcription factor profiling; actives raise or lower the signal
Outline: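 Transcript-level reporter induction in transfected HepG2 cells after 24 h chemical exposure, quantified by fluorescence from RT-PCR products separated by capillary electrophoresis.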

[13] = ATG_RORE_CIS: Attagene CIS-FACTORIAL HepG2 Assay for human RAR-related Orphan Receptor Element (RORE) (AID 2282959); details: HepG2 Attagene cis-factorial RORE reporter, mRNA; actives raise or lower the signal
Outline: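 Multiplexed reporter assay measuring mRNA induction from a cis promoter element in transiently transfected HepG2 cells after 24 h treatment. Detection via RT-PCR and capillary electrophoresis fluorescence; DMSO serves as baseline.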

[14] = ATG_Sox_CIS: Attagene CIS-FACTORIAL HepG2 Assay for human SRY-box transcription factor (SOX) (AID 2282960); details: HepG2 Attagene cis-factorial SOX reporter, mRNA; actives raise or lower the signal
Outline: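 Cells were transfected with reporter constructs under cis-regulatory promoters, then exposed to chemicals for 24 h. Reporter transcripts were quantified by fluorescence after RT-PCR and capillary electrophoresis; activity was fitted in both directions against DMSO.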

[15] = target: Transcription factor Sp1 (Homo sapiens) (UniProt P08047); assay: ATG_Sp1_CIS: Attagene CIS-FACTORIAL HepG2 Assay for human Specificity Protein 1 (Sp1) (AID 2282961); details: HepG2 Sp1 cis-reporter transcription, actives raise or lower the signal
Outline: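 Measures mRNA induction of an Sp1-linked reporter in HepG2 cells 24 h post-dosing. Multiplexed reporters read by RT-PCR and capillary electrophoresis; DMSO serves as negative control and baseline.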

[16] = ATG_SREBP_CIS: Attagene CIS-FACTORIAL HepG2 Assay for human Sterol Regulatory Element Binding (SREBP) (AID 2282962); details: HepG2 Attagene cis-factorial SREBP reporter, mRNA; actives raise or lower the signal
Outline: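 In this cis-format assay, HepG2 liver cells express reporters controlled by promoter elements responsive to native transcription factors. Exposure lasts 24 h; reporter mRNA fluorescence from capillary electrophoresis gives the signal, fitted bidirectionally against DMSO.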

[17] = target: Signal transducer and activator of transcription 3 (Homo sapiens) (UniProt P40763); assay: ATG_STAT3_CIS: Attagene CIS-FACTORIAL HepG2 Assay for human Signal Transducer and Activator of Transcription 3 (STAT3) (AID 2282963); details: HepG2, Attagene cis-factorial STAT3 reporter transcription; actives raise or lower the signal
Outline: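 Fluorescence intensity of 6-FAM-labelled reporter fragments, separated by capillary electrophoresis after RT-PCR, gave the signal. Cells were HepG2 transfected with cis-element reporter units and treated 24 h; fitting was bidirectional relative to DMSO.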

[18] = ATG_TA_CIS: Attagene CIS-FACTORIAL HepG2 Assay for human TA Basal Promoter (AID 2282964); details: HepG2 Attagene CIS-factorial TA basal promoter reporter; actives raise or lower the signal
Outline: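 Background internal-marker endpoint from a 52-component HepG2 cis-reporter panel. Cells treated 24 h; reporter transcripts quantified via RT-PCR and CE fluorescence against DMSO baseline.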

[19] = ATG_GRE_CIS: Attagene CIS-FACTORIAL HepG2 Assay for human Glucocorticoid Response Elements (GRE) (AID 2282947); details: HepG2 GRE cis-reporter, Attagene multiplex mRNA; actives raise or lower the signal
Outline: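 Fluorescence intensity of reporter-specific cDNA fragments, separated by capillary electrophoresis, provides the signal. Constructs carry cis-regulating promoters in transiently transfected HepG2 liver cells; 24 h incubation; fitting is bidirectional against DMSO.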

[20] = ATG_TCF_b_cat_CIS: Attagene CIS-FACTORIAL HepG2 Assay for human T-Cell-Factor with beta-catenin (TCF/b-cat) (AID 2282965); details: HepG2 TCF/beta-catenin cis-reporter transcription, actives raise or lower the signal
Outline: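 Cells of the HepG2 line carry transiently transfected reporter units whose promoters respond to endogenous factors. Twenty-four hours post-dosing, reporter mRNA induction is measured by fluorescent RT-PCR and capillary electrophoresis, with DMSO as baseline.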

Measured: AC50

Sequence of Bile acid receptor (Homo sapiens) (Q96RI1 whole entry, looked up): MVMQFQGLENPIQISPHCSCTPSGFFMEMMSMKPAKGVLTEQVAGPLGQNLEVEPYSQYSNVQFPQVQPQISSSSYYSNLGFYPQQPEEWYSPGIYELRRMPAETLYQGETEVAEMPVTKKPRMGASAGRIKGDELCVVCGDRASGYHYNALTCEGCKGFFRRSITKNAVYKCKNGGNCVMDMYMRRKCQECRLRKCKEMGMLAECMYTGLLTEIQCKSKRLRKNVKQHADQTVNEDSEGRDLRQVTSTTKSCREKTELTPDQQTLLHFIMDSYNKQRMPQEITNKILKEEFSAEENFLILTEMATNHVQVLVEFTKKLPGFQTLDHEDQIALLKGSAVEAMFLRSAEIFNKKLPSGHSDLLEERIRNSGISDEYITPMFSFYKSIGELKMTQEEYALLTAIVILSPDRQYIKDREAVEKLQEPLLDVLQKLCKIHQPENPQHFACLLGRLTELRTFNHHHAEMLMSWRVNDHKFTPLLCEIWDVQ
Sequence of Transcription factor Sp1 (Homo sapiens) (P08047 whole entry, looked up): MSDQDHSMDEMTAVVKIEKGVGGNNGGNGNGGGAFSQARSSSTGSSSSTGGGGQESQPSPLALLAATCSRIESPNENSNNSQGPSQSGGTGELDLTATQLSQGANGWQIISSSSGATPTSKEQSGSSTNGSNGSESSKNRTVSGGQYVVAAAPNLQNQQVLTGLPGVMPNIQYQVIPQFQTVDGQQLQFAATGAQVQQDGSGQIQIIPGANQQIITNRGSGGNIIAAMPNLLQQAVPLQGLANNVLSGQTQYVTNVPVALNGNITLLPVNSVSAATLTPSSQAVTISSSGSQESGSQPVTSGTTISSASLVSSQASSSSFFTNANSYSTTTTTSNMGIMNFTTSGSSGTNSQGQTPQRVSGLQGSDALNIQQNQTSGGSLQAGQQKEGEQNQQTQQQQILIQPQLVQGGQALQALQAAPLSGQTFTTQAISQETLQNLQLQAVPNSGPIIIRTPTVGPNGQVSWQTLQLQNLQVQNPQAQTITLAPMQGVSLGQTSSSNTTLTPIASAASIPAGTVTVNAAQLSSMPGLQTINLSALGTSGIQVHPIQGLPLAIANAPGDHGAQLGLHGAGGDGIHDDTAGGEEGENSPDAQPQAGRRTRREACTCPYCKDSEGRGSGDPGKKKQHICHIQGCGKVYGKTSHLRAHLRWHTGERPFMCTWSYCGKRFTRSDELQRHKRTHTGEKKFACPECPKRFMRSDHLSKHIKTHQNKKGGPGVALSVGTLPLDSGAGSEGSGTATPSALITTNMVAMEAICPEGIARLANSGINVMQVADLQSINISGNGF
Sequence of Heat shock factor protein 1 (Homo sapiens) (Q00613 whole entry, looked up): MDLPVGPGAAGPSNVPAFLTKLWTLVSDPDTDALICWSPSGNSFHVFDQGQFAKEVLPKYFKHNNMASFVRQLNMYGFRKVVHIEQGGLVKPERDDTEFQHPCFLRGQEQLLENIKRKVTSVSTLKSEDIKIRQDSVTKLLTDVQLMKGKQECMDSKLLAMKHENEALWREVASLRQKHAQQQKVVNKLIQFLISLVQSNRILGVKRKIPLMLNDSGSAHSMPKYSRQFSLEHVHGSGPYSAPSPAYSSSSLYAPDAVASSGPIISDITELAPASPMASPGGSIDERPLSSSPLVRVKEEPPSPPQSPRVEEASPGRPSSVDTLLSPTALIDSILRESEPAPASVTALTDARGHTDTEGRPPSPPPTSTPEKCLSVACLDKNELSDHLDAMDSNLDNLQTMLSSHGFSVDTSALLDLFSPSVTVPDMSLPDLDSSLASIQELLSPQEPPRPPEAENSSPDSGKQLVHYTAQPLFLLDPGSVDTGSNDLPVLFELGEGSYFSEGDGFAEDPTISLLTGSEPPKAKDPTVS
Sequence of Hepatocyte nuclear factor 6 (Homo sapiens) (Q9UBC0 whole entry, looked up, the tested form may be a part): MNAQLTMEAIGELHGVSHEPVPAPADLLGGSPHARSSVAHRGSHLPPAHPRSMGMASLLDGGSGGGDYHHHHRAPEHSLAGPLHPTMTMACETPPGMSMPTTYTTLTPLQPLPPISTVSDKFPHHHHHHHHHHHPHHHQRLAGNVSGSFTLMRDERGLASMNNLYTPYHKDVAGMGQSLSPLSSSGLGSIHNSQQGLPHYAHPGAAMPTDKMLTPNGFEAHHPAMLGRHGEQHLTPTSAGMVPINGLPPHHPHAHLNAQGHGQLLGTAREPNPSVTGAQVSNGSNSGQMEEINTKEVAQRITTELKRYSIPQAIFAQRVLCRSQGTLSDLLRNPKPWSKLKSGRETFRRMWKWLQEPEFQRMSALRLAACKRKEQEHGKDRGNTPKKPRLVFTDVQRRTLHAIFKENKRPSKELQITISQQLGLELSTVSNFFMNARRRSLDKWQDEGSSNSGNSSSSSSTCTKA
Sequence of Hypoxia-inducible factor 1-alpha (Homo sapiens) (Q16665 whole entry, looked up): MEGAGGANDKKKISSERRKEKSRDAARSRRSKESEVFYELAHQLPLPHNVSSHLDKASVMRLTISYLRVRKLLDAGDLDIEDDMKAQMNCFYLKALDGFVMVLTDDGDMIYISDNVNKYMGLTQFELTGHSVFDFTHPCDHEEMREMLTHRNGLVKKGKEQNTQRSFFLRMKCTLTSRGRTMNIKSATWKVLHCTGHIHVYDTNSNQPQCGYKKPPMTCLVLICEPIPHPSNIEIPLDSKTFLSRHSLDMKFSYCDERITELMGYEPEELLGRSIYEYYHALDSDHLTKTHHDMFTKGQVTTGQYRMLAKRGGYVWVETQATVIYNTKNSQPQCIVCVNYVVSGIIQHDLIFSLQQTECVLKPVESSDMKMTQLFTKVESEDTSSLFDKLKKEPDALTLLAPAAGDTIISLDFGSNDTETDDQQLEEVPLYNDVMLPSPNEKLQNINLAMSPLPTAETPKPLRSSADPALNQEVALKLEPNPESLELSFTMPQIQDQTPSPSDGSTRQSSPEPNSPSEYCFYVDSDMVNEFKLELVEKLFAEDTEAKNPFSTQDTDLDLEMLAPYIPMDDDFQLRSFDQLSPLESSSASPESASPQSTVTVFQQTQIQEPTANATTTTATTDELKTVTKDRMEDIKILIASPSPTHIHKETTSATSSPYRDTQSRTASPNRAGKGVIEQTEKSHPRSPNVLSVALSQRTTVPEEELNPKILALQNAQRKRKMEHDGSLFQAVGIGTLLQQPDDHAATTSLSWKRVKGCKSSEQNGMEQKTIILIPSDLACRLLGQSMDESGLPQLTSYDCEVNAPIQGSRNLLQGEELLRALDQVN
Sequence of Paired box protein Pax-6 (Homo sapiens) (P26367 whole entry, looked up): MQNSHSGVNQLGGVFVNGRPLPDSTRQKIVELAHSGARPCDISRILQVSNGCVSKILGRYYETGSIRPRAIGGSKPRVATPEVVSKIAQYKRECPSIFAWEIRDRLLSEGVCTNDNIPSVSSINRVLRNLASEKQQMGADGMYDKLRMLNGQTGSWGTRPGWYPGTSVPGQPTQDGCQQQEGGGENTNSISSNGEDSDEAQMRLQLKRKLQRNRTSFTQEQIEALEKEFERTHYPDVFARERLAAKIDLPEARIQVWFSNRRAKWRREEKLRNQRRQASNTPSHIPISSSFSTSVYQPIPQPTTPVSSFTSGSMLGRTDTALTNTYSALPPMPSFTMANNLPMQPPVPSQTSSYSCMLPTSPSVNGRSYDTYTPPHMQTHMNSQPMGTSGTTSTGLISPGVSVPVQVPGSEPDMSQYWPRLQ
Sequence of Signal transducer and activator of transcription 3 (Homo sapiens) (P40763 whole entry, looked up, the tested form may be a part): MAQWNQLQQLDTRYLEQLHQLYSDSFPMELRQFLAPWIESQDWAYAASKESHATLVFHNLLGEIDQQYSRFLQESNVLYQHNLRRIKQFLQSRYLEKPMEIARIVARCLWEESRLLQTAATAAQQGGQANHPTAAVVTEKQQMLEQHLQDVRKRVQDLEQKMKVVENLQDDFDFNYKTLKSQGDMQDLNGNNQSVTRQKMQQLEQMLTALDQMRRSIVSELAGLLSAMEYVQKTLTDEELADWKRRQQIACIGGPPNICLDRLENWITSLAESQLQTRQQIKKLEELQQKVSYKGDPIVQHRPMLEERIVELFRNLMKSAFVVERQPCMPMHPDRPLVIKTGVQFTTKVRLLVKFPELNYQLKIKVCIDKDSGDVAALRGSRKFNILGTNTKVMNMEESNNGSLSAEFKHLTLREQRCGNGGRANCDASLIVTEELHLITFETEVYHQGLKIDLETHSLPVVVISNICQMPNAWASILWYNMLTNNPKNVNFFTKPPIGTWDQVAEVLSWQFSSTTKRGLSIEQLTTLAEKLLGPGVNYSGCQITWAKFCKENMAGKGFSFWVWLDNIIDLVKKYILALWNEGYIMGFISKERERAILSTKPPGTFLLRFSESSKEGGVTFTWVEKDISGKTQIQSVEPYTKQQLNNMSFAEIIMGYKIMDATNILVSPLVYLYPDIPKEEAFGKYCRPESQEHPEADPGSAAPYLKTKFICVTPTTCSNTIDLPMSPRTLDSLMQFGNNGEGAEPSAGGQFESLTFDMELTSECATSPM

CC1(C(=O)Nc2ccc(O)c(Cl)c2Cl)CCCCC1
active: [8] 50 µM | [9] 5.86 µM | [11] 2.91 µM | [12] 36.3 µM | [13] 50 µM | [16] 23.1 µM
inactive: [1] | [2] | [3] | [4] | [5] | [6] | [7] | [10] | [14] | [15] | [17] | [18]

CNC(=O)Oc1cccc2c1OC(C)(C)O2
active: [8] 67.7 µM | [11] 40.2 µM | [12] 50 µM | [15] 50 µM
inactive: [1] | [19] | [2] | [3] | [4] | [5] | [6] | [7] | [9] | [10] | [14] | [16] | [17] | [18]

CN1COCN(Cc2cnc(Cl)s2)C1=N[N+](=O)[O-]
inactive: [1] | [19] | [2] | [3] | [4] | [5] | [6] | [7] | [8] | [10] | [12] | [13] | [14] | [15] | [16] | [17] | [18]
active: [11] 50 µM

O=[N+]([O-])c1cc(C(F)(F)F)c(Cl)c([N+](=O)[O-])c1Nc1ncc(C(F)(F)F)cc1Cl
active: [1] 12.9 µM | [19] 20.3 µM | [2] 16.6 µM | [3] 18.1 µM | [6] 17.1 µM | [10] 6.88 µM | [11] 2.84 µM and 1.27 µM | [12] 14.6 µM | [17] 19.1 µM | [18] 15.4 µM
inactive: [1] | [19] | [2] | [3] | [4] | [6] | [7] | [8] | [9] | [10] | [12] | [13] | [14] | [15] | [16] | [17] | [18]

COP(=O)(OC)OC(Br)C(Cl)(Cl)Br (configuration not stated)
inactive: [1] | [19] | [2] | [3] | [4] | [6] | [7] | [8] | [9] | [10] | [11] | [12] | [13] | [14] | [15] | [16] | [17] | [18]

CCOP(=O)(OCC)Oc1cc(C)nc(C(C)C)n1
inactive: [1] | [19] | [2] | [3] | [4] | [6] | [7] | [8] | [10] | [11] | [12] | [13] | [14] | [15] | [16] | [17] | [18]

CC(COc1ccc(Oc2ccccc2)cc1)Oc1ccccn1 (configuration not stated)
active: [9] 13.8 µM | [11] 13.7 µM | [12] 15.1 µM | [13] 12.2 µM
inactive: [1] | [2] | [3] | [4] | [6] | [8] | [10] | [14] | [15] | [16] | [17] | [18] | [20]

CCC(CC)Nc1c([N+](=O)[O-])cc(C)c(C)c1[N+](=O)[O-]
active: [1] 50 µM | [2] 50 µM | [8] 28.9 µM | [11] 5.39 µM
inactive: [19] | [3] | [4] | [6] | [7] | [9] | [10] | [12] | [13] | [14] | [15] | [16] | [17] | [18] | [20]
